Assay outcomes deposited in PubChem BioAssay by The Scripps Research Institute Molecular Screening Center.
Most compounds without a hit are left out; they make up all but 2.2% or so of the library.
HTR2A ag: mouse HTR2A agonism via beta-arrestin recruitment; CHO-K1 mHTR2A beta-arrestin complementation, luminescence; percent of 30 µM serotonin response; activation, % at 7.6 µM; 360,000 tested, 0.66% active; P35363;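 active = activation above a run cutoff, the mean activation of all tested compounds plus 3 SD, cut at about 14% in these data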
HTR5A ag ctr: counter-screen for OPRM1-OPRD1 agonists: human HTR5A agonism. AID 504692. HTR5A agonist assay, luminescence, cell-based. activation, % at 9.3 µM. 340,000 tested, 0.61% active. P47898; in the data active = activation mostly above about 9.5%, no sharp cut-off; inactive = mostly below about 7.6%
Target sequence (P47898 whole entry, looked up): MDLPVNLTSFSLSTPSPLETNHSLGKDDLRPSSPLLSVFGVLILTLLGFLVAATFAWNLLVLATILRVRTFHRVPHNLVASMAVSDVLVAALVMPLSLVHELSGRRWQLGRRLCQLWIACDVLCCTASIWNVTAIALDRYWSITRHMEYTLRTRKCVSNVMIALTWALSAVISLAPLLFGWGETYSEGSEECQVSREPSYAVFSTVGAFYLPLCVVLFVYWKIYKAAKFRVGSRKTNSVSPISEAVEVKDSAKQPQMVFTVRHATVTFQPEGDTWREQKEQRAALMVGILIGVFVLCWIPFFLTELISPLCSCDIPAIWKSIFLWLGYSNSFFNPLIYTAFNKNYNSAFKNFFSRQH
HTR5A inv ag: HTR5A inverse agonism, opioid heterodimer counter-screen. P47898. inhibition, % at 9.3 µM. HTR5A cell line, luminescence. 340,000 tested, 0.083% active; in the data active = inhibition mostly above about 23%, no sharp cut-off; inactive = mostly below about 18%
MOR-DOR inv ag: mu-delta opioid heterodimer inverse agonism; P35372+P41143; cell-based MOR-DOR heterodimer luminescence; inhibition, % at 9.3 µM; 340,000 tested, 0.21% active; in the data active = inhibition above about 22%, passing the limit was not always enough
HGIII-sPLA2 inh: Inhibits HGIII-sPLA2 liposome hydrolysis, primary screen | Q9NZ20 | QFRET BODIPY PC-A2 liposome hydrolysis, fluorescence | inhibition, % at 12.2 µM | 370,000 tested, 0.56% active;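 active = inhibition above mean plus 3 SD of compounds lying within the high and low control bounds, cut at about 19% in these data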
OPRM1-OPRD1 ag: agonists of human mu-delta opioid receptor heterodimerization | P35372+P41143 | cells, OPRM1-OPRD1 heterodimerization, luminescence | activation, % at 9.3 µM | 340,000 tested, 0.3% active
OPRM1-D1 ag cf: confirmation of human OPRM1-OPRD1 heterodimerization agonists; shares compounds with OPRM1-OPRD1 ag; cells, MOR-DOR heterodimerization, luminescence complementation; activation, % at 9.3 µM; 830 tested, 45% active; AID 504904
HTR5A ag ctr2: counter-screen for OPRM1-OPRD1 agonists: human HTR5A agonism; shares compounds with OPRM1-OPRD1 ag; HTR5A agonist counterscreen, cell luminescence; activation, % at 9.3 µM; 830 tested, 8% active; AID 504905; in the data active = activation above about 17%
Numbers stand for hits; . = inactive; / = no result shown. Cut-off read from the data, not from the text of the source, unless noted: active = activation above about 18%; inactive = the rest.

SMILES	HTR2A ag	HTR5A ag ctr	HTR5A inv ag	MOR-DOR inv ag	HGIII-sPLA2 inh	OPRM1-OPRD1 ag	OPRM1-D1 ag cf	HTR5A ag ctr2
Cc1c(Cl)cccc1NC(=S)NCC(c1cccnc1)N(C)C (stereo unspecified)	.	.	.	.	.	474	.	.
COc1ccccc1/C=C/C=N/NC(=O)c1cnccn1	.	.	.	.	.	.	/	/
O=C(NCCN1CCC(Cc2ccccc2)CC1)C1CCCN(S(=O)(=O)c2ccc(Cl)s2)C1 (stereo unspecified)	/	/	/	/	.	/	/	/
CC1CCN(S(=O)(=O)c2ccc3c(c2)C(=NO)c2cc(S(=O)(=O)N4CCC(C)CC4)ccc2-3)CC1	.	.	.	.	.	30	.	.
COc1ccc(C(=O)NNC(=S)NC(=O)c2cccc([N+](=O)[O-])c2)cc1	.	.	.	.	.	.	/	/
C/C(=N/NC(=O)c1ccc2c(c1)OCO2)c1cccc([N+](=O)[O-])c1	.	.	.	.	.	.	/	/
CCOP(=O)(OCC)c1ccc2c(c1)C(=O)c1ccccc1-2	/	/	/	/	.	/	/	/
CC(C)(C)Nc1nc(NCc2cccnc2)nc(N2CCOCC2)n1	.	.	.	.	.	.	/	/
CCOC(=O)C1(CCOc2ccccc2)CCN(Cc2ccc(O)cc2)CC1	.	.	.	.	.	.	/	/
COC(=O)[C@]12C[C@H](CC(=O)NCc3ccc(C)o3)C(=O)N(Cc3ccco3)C1=C[C@H](C1CCCC1)O[C@@H]2C	/	/	/	/	.	/	/	/
CCOc1ccc(NC(=S)Nc2ccc(OC)cc2)cc1	.	.	.	.	.	.	/	/
COc1ccc(S[C@]2(C(=O)N(C)C)CC(=O)N(C(=O)c3ccccc3)[C@@H]2c2ccc(OC)cc2)cc1	/	/	/	/	.	/	/	/
CCCC1CCC2(CCCN2CCOC(=O)Nc2ccc(Br)cc2)CC1 (stereo unspecified)	/	/	/	/	.	/	/	/
COc1ccc(C(C)NCCC(c2ccc(OC(C)C)cc2)c2ccccc2OC)cc1 (stereo unspecified)	.	.	.	.	.	23	37	.
COc1ccc(C2NCCc3c2[nH]c2ccccc32)cc1COc1ccc(F)cc1 (stereo unspecified)	.	.	.	.	.	20	24	.
COC(=O)[C@@]1(C)[C@H]2C(=O)N(C)C(=O)[C@H]2[C@H]2CN=C(SCC(=O)c3ccccc3)N21	.	.	.	.	.	.	/	/
Cc1ccccc1N=Nc1c(N)[nH]n(-c2ccccc2)c1=O	/	/	/	/	.	/	/	/
CCCN1CCCCC(NC(=O)COCc2ccccc2)C1=O (stereo unspecified)	/	/	/	/	.	/	/	/
CCN(Cc1ccccc1)S(=O)(=O)c1ccc(C(=O)N(CCCN(C)C)c2nc3cc4c(cc3s2)OCO4)cc1	.	.	.	.	.	25	.	.
c1nc(NCC2CCOC2)c2cc(-c3ccc4c(c3)OCO4)ccc2n1 (stereo unspecified)	/	/	/	/	.	/	/	/
Cc1ccccc1NC(=S)NCC(c1cccnc1)N(C)C (stereo unspecified)	.	.	.	.	.	216	211	.
Cc1cccc2cc(C(c3nnnn3Cc3ccccc3)N3CCN(C)CC3)c(=O)[nH]c12 (stereo unspecified)	.	.	.	.	/	35	38	.
S=c1[nH]nc(-c2ccncc2)n1/N=C/C=C/c1ccco1	.	.	.	.	.	.	/	/
CCCOc1nnnn1-c1ccccc1	.	.	.	.	.	.	/	/
COc1ccc(/C=N\NC(=O)CN2CCN(Cc3ccccc3)CC2)cc1OCc1ccccc1	/	/	/	/	.	/	/	/
SMILES	HTR2A ag	HTR5A ag ctr	HTR5A inv ag	MOR-DOR inv ag	HGIII-sPLA2 inh	OPRM1-OPRD1 ag	OPRM1-D1 ag cf	HTR5A ag ctr2
C#CC(=O)N(c1cc(OC)ccc1OC)C(C(=O)NC1CCCC1)c1cccs1 (stereo unspecified)	.	.	.	.	/	37	.	20
CCC(c1ccccc1)C(CC)c1cc(O)c(O)c(O)c1 (stereo unspecified)	.	.	.	.	.	18	.	.
CCCN(CC(=O)Nc1ccccc1C)C(=O)COc1c(C)cccc1C	.	.	.	.	.	.	/	/
CCN1CCN(c2c(S(=O)(=O)c3ccc(C)c(C)c3)cnc3ccc(F)cc23)CC1	.	.	.	.	.	53	.	.
Fc1ccc(C2=Nn3c(nnc3C3CCCCC3)SC2)cc1	/	/	/	/	.	/	/	/
O=S1(=O)CC(N2CCCC2)CN1 (stereo unspecified)	/	/	/	/	.	/	/	/
O=C(c1sc2ccccc2c1Cl)N(Cc1ccccc1)C1CCS(=O)(=O)C1 (stereo unspecified)	.	.	.	.	.	29	27	.
Cc1cccc(NC(=S)NCC(c2cccnc2)N(C)C)c1C (stereo unspecified)	.	.	.	.	.	416	412	.
Cc1cc(C2(c3ccc(O)c(C)c3)C(=O)Nc3ccccc32)ccc1O	.	.	.	.	.	20	.	.
O=C1CS(=O)(=O)N(Cc2cccc(F)c2)c2ccc(Br)cc21	.	.	.	.	.	.	/	/
CC(C)c1ccc(NC(=O)N(CCc2nc3ccccc3[nH]2)C2CCCC2)cc1	.	.	.	.	.	25	37	.
CN(C)c1ccc(/C=N/NC(=O)c2ccc(NC(=O)c3ccccc3)cc2)cc1	.	.	.	.	.	19	34	20
CCOc1cc(/C=N/NC(=O)c2ccncc2)ccc1OC(=O)c1ccc([N+](=O)[O-])cc1	.	.	.	.	.	45	.	.
O=C(NC1CCN(Cc2ccc(Cl)cc2Cl)CC1)c1ccccc1	.	.	.	.	.	18	26	.
O=C(NNC(=O)c1ccc(S(=O)(=O)N2CCOCC2)cc1)c1ccccc1	.	.	.	.	.	.	/	/
C/C(=N/Nc1ccnc2cc(Cl)ccc12)c1ccc(N)cc1	.	.	.	.	.	21	41	.
CC(C)N1Cc2nnn(Cc3ccc(F)cc3)c2-c2cc(F)ccc2S1(=O)=O	/	/	/	/	.	/	/	/
Cc1ccc2sc(N(CCCN(C)C)C(=O)c3ccc(S(=O)(=O)N(C)C4CCCCC4)cc3)nc2c1C	.	.	.	.	.	31	49	22
CNc1nc(N)c([N+](=O)[O-])c(Nc2cccc(OC)c2)n1	/	/	/	/	.	/	/	/
CC(C)n1ncc2c(C(=O)Nc3cccc(C#N)c3)cc(C3CC3)nc21	.	.	.	.	.	184	216	.
Cc1ccc(NC(=O)NCC(c2ccccc2)N(C)C)cc1 (stereo unspecified)	.	.	.	.	.	353	23	17
CC(=O)N1N=C(c2ccc3ccccc3c2)OC1(C)C	.	.	.	.	.	.	/	/
COC(=O)c1ccccc1NC(=O)c1ccc(Cn2cc(Cl)cn2)o1	.	.	.	.	.	19	.	.
CCN(Cc1ccccc1)S(=O)(=O)c1ccc(C(=O)N(CCCN(C)C)c2nc3c(C)c(C)ccc3s2)cc1	.	.	.	.	.	31	41	.
